This note sets out measurements from PubChem BioAssay.

SMILES strings stand for the structures. For some of these results: Results with a measured potency or affinity are listed apart. Calls of active or inactive are those of the source.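 Rule for the calls, unless noted: active = fitted half-maximal concentration within the tested range, moderate curve steepness, significant signal drop, and little compound fluorescence or bead-linkage interference; inactive = the rest.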

For assay [1], the target named is Cell division control protein 42 homolog (Homo sapiens) (UniProt P60953). Nature of the assay: inhibition of fluorescent GTP binding to constitutively active Cdc42 – biochemical, multiplex bead flow cytometry, Bodipy-FL-GTP, dose response (AID 1333;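 active = fitted half-maximal concentration within the tested dose range, moderate curve steepness, a statistically real signal drop, and little compound fluorescence or tag-binding interference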). (In general: A flow cytometer gives signals particle by particle.)
Chain of Cell division control protein 42 homolog (Homo sapiens) (P60953 whole entry, looked up): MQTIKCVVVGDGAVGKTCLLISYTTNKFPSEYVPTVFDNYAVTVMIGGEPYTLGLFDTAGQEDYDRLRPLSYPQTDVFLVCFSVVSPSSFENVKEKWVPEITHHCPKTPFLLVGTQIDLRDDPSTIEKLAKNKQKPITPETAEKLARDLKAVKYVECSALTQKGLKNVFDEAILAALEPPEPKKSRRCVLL
Assay [2] has the same target. Description: inhibition of fluorescent GTP binding to wildtype Cdc42 – biochemical, multiplex bead flow cytometry, Bodipy-FL-GTP, dose response (AID 1334). The settings on record: bead-based flow cytometry, Bodipy-FL-GTP binding to GST-Cdc42; at 100 µM (top of the series) unless noted.
The target of assay [3] is GTPase HRas (Homo sapiens) (UniProt P01112). Description: Ras wt fluorescent GTP loading blockade – biochemical, wildtype, multiplex bead flow cytometry, dose response (AID 1335;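 active = fitted half-maximal concentration within 10 nM to 100 µM, steepness 0.5 to 2, significant signal drop, low assay interference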). Particulars: bead-based flow cytometry, Bodipy-GTP binding to GST-Ras; at 100 µM (top of the series) unless noted.
Chain of GTPase HRas (Homo sapiens) (P01112 whole entry, looked up): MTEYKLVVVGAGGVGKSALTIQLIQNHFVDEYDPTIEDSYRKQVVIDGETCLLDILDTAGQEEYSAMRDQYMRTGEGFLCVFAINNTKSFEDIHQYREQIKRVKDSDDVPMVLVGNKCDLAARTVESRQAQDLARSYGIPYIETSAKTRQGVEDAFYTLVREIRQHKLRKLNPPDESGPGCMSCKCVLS
The test system of assay [4] is Ras-related protein Rab-7a (dog), GTP binding. Nature of the assay: blockers of fluorescent GTP binding to Rab7 – biochemical, wildtype, multiplex bead flow cytometry, dose response (AID 1336; call rule not given here).
Assay [5] addresses Ras-related C3 botulinum toxin substrate 1 (Homo sapiens) (UniProt P63000). Nature of the assay: inhibition of wildtype Rac1 nucleotide loading – biochemical, multiplex bead flow cytometry, dose response (AID 1340;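 active = dose curve with midpoint inside tested range, moderate steepness, plateau gap beyond fit error, low compound glow and bead-link interference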). Particulars: GST-Rac1 beads, Bodipy-FL-GTP binding; at 100 µM (top of the series) unless noted.
Assay [6] deals with GTPase HRas (Homo sapiens) (UniProt P01112). Description: blockade of GTP loading onto mutant Ras – biochemical, activated mutant, multiplex bead flow cytometry, dose response (AID 1341;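 active = dose-response curve with midpoint inside the tested range, moderate steepness, significant amplitude and little compound fluorescence or bead-attachment interference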;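 note: GST-tagged constitutively activated Ras mutant immobilized on beads and multiplexed with other GTPases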).
A short description of assay [7]: hit retest on RPL19A-GFP reporter strain – cell-based, S. cerevisiae, flow cytometry, cherry picks, mother/daughter gates, confirmation (AID 2270;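 active = GFP response below 50% of the DMSO control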). Particulars: 3 h, at 10 µM, stronger effect = lower value, 100 = same GFP as DMSO wells.
The nature of assay [8]: yeast TOR pathway reporter LAP4-GFP change – cell-based, cherry picks, flow cytometry, mother/daughter gates, confirmation (AID 2271;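 active = GFP response above 150% of the DMSO control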;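 note: ratio of sample to DMSO plate mean so 100% equals DMSO level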). The settings on record: S. cerevisiae LAP4-GFP strain, 3 h, at 10 µM, stronger effect = higher value, 100 means same as DMSO control.
Assay [9] in a line: TOR pathway reporter MEP2-GFP, retest of hits – S. cerevisiae, flow cytometry GFP, cherry picks, confirmation (AID 2272;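 active = GFP response above 150% of the DMSO control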;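 note: ratio of well signal to plate DMSO mean so 100% equals DMSO level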). Particulars: S. cerevisiae MEP2-GFP strain, 3 h, at 10 µM, stronger effect = higher value.
A short description of assay [10]: yeast AGP1-GFP fluorescence change, single-dose – cell-based, flow cytometry, S. cerevisiae, cherry picks, confirmation (AID 2273;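 active = GFP response above 150% of the DMSO level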;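 note: median GFP channel fluorescence over the whole cell population gate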). The settings on record: S. cerevisiae AGP1-GFP strain, 3 h, at 10 µM.
Assay [11] is described as follows: TOR pathway CIT2 reporter hit retest – S. cerevisiae, GFP fusion, cherry picks, mother/daughter gates, confirmation (AID 2274;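 active = GFP response above 150% of the DMSO level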). Particulars: S. cerevisiae CIT2-GFP strain, flow cytometry, 3 h, at 10 µM, stronger effect = higher value.
Where [12] appears, read: measured here: daughter cell gate.
[13] abbreviates: measured here: mother cell gate.
Where [14] appears, read: measured here: daughter cell gate response.
[15] abbreviates: measured here: mother cell gate response.

As for `COc1cccc2sc(Nc3nc(-c4ccccn4)cs3)nc12`, the compound was called inactive in [1], in assay [4] and in assay [6]. The fluorescence, percent of control (lower = inhibition) in assay [2] is 34.8%. Further, the GTP binding, percent of control in [3] turned out to be 80.4%. Moreover, the GTP binding signal, raw median fluorescence (lower = inhibition) (MCF (arbitrary fluorescence units)) in [5] stood at 194. Further, the GFP response vs DMSO in assay [7] was 107% (inactive); in [7] (setting [12]), 99.5%; in assay [7] (setting [13]) it was 96.6%; in assay [9] it was 124% (inactive). Besides, the GFP response relative to DMSO in [8] is 254% (active); in [8] (setting [14]) it was 201%; in assay [8] (setting [15]), 240%. Further, the GFP response, % of DMSO was 104% (inactive) in [10], 96.5% (inactive) in [11], 99.7% in assay [11] (setting [12]) and 88% in assay [11] (setting [13]).

Take `NC(=O)NOCc1ncc(C(F)(F)F)cc1Cl`: the call in [1], in [4] and in assay [6] was inactive. In addition, in [2], the fluorescence, percent of control (lower = inhibition) worked out at 36.2%. This compound also returned a GTP binding, percent of control in assay [3] of 81.2%. In addition, in [5], the GTP binding signal, raw median fluorescence (lower = inhibition) (MCF (arbitrary fluorescence units)) was determined as 274.

On to `O=C(O)CCN1C(=O)/C(=C/c2ccc(-c3nc4ccccc4s3)o2)SC1=S`, for which the outcome in assay [1], in [4] and in [6] was inactive. In assay [2], the fluorescence, percent of control (lower = inhibition) is 32.8%. For the same compound, the GTP binding, percent of control in [3] was 53.9%.

As to `CCC(=O)N=C1SC2CS(=O)(=O)CC2N1c1cccc(OC)c1` (centres undefined), the call in [1], in assay [4] and in [6] was inactive. For the same compound, the fluorescence, percent of control (lower = inhibition) in assay [2] stood at 89%. In [3], the GTP binding, percent of control is 162%. The compound further yielded a GTP binding signal, raw median fluorescence (lower = inhibition) (MCF (arbitrary fluorescence units)) in assay [5] of 180.

In the case of `CS(=O)(=O)N1N=C(c2ccccc2)CC1c1ccc2c(c1)OCO2` (centres undefined), the compound was called inactive in assay [1], in assay [4] and in assay [6]. In assay [2], the fluorescence, percent of control (lower = inhibition) was found to be 112%. Besides, the GTP binding, percent of control in [3] stood at 120%. The same compound returned a GTP binding signal, raw median fluorescence (lower = inhibition) (MCF (arbitrary fluorescence units)) in [5] of 247. Besides, the GFP response vs DMSO in assay [7] is 136% (inactive); in assay [7] (setting [12]), 137%; in [7] (setting [13]), 135%; in assay [9], 1140% (active). Further, the GFP response relative to DMSO was 449% (active) in assay [8], 466% in assay [8] (setting [14]) and 439% in assay [8] (setting [15]). The GFP response, % of DMSO in assay [10] is 204% (active); in assay [11] it was 436% (active); in assay [11] (setting [12]) it was 437%; in [11] (setting [13]), 413%.

With `CN(C)c1ccc(/C=C/C(=O)c2cccc(Br)c2)cc1`, the compound was classed as inactive in assay [1], in [4] and in [6]. In addition, the fluorescence, percent of control (lower = inhibition) in assay [2] came out at 120%. Moreover, the GTP binding, percent of control in assay [3] was 213%. The GTP binding signal, raw median fluorescence (lower = inhibition) (MCF (arbitrary fluorescence units)) in [5] is 225. Also, the GFP response vs DMSO is 104% (inactive) in assay [7], 105% in assay [7] (setting [12]), 104% in [7] (setting [13]) and 112% (inactive) in assay [9]. Moreover, the GFP response relative to DMSO in assay [8] is 99.5% (inactive); in [8] (setting [14]), 97.5%; in assay [8] (setting [15]), 102%. Also, the GFP response, % of DMSO in assay [10] was 94% (inactive); in assay [11], 98.8% (inactive); in [11] (setting [12]), 97.4%; in [11] (setting [13]), 98.1%.

With `CC1CCCN(c2ccc3nc4ccccc4c(=O)n3n2)C1` (centres undefined), the result in assay [1], in [4] and in [6] was inactive. In assay [2], the fluorescence, percent of control (lower = inhibition) was 33.3%. The compound further registered a GTP binding, percent of control in assay [3] of 74.6%. In assay [5], the GTP binding signal, raw median fluorescence (lower = inhibition) (MCF (arbitrary fluorescence units)) was found to be 179.

Take `O=C(COc1ncnc2cc([N+](=O)[O-])ccc12)NCCc1ccc(Cl)cc1`: the outcome in assay [1], in assay [4] and in assay [6] was inactive. Also, in assay [2], the fluorescence, percent of control (lower = inhibition) came out at 36.6%. Further, the GTP binding, percent of control in assay [3] was determined as 78.8%.
